From publication PMC7862700, “An all-to-all approach to the identification of sequence-specific readers for epigenetic DNA modifications on cytosine”

Columns and labels:
Assay in all cases: DAPPL (digital affinity profiling via proximity ligation, sequencing); 10 mM Tris-HCl pH 7.5, 50 mM NaCl, 1 mM DTT, 4% glycerol, room temperature, 30 min; GST-TFs on glutathione beads, 16-mer random dsDNA library, 0.1% formaldehyde crosslink after washing; high values mean tight binding
FLI1 = target: T1, FLI1 (Homo sapiens, UniProt Q01543 1-452); settings: protein: recombinant; tags: N-terminal GST; dsDNA, one strand shown
T1 sequence: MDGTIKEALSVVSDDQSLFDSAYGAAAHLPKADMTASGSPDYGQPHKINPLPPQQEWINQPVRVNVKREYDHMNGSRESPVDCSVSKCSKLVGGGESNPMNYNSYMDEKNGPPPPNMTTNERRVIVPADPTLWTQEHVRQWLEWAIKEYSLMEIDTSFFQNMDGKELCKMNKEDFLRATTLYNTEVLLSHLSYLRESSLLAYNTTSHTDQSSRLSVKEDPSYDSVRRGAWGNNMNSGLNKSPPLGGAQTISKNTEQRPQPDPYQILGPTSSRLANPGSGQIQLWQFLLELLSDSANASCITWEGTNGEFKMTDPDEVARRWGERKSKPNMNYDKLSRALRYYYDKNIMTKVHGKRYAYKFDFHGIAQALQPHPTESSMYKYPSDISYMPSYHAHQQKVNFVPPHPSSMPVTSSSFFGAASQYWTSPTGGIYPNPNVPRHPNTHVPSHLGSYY
Method in brief: (§1)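 Human transcription factors carrying a GST fusion were produced in yeast, bound to glutathione beads, tagged with DNA barcodes and pooled together with a tag-only sample. Each pool was held with 200 nmole of a random double-stranded 16-mer DNA library in Tris/NaCl/DTT/glycerol buffer for 30 min at room temperature, then washed, crosslinked in 0.1% formaldehyde, proximity-ligated with BsaI/T4 ligase (1 h, 37 °C), PCR-amplified and sequenced on an Illumina NextSeq500. Binding signal is the read frequency of each hexamer for a given factor divided by its frequency in the tag-only sample.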

ELK1 = target: T2, ELK1 (Homo sapiens, UniProt P19419 1-428); settings: protein: recombinant; tags: N-terminal GST; dsDNA, one strand shown
T2 sequence: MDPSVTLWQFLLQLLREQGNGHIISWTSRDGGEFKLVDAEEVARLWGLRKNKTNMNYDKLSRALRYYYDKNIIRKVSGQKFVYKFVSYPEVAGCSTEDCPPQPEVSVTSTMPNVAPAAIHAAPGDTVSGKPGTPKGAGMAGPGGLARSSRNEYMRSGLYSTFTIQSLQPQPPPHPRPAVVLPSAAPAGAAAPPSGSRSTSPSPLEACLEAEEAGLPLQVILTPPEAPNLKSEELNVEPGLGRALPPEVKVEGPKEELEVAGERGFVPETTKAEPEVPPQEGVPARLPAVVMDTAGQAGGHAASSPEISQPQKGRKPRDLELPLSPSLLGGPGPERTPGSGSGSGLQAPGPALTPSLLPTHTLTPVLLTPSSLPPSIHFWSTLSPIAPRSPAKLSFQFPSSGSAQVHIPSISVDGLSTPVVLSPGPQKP
Method in brief: as §1

GABPA = target: T3, GABPA (Homo sapiens, UniProt Q06546 1-454); settings: protein: recombinant; tags: N-terminal GST; dsDNA, one strand shown
T3 sequence: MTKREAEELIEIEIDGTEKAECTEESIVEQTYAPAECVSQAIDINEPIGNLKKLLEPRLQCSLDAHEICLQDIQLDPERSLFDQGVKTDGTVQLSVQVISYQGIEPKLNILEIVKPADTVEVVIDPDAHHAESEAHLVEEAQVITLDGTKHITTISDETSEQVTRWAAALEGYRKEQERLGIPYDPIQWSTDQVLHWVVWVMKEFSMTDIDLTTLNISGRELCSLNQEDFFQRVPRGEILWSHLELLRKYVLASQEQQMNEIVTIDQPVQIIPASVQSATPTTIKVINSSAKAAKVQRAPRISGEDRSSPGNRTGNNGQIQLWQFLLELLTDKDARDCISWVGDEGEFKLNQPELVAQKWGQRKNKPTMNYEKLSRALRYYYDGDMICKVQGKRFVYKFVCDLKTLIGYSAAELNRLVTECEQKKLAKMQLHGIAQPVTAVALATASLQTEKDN
Method in brief: as §1

ERG = target: T4, ERG (Homo sapiens, UniProt P11308 1-479); settings: protein: recombinant; tags: N-terminal GST; dsDNA, one strand shown
T4 sequence: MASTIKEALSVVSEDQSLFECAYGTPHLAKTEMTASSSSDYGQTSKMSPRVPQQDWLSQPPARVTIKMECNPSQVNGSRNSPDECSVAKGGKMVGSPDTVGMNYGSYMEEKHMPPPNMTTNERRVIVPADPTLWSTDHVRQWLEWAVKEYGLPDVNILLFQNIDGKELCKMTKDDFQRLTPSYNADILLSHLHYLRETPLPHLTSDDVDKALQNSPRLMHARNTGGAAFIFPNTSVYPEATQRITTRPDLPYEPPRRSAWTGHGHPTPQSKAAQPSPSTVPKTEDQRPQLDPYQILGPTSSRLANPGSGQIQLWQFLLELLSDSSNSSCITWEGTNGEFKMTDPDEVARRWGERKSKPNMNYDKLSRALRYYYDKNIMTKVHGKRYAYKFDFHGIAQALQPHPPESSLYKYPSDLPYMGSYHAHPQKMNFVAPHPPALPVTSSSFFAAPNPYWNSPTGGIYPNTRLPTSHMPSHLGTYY
Method in brief: as §1

ELF1 = ELF1 (Homo sapiens, UniProt P32519 1-619); settings: protein: recombinant; tags: N-terminal GST; dsDNA, one strand shown
ELF1, sequence (P32519 whole entry): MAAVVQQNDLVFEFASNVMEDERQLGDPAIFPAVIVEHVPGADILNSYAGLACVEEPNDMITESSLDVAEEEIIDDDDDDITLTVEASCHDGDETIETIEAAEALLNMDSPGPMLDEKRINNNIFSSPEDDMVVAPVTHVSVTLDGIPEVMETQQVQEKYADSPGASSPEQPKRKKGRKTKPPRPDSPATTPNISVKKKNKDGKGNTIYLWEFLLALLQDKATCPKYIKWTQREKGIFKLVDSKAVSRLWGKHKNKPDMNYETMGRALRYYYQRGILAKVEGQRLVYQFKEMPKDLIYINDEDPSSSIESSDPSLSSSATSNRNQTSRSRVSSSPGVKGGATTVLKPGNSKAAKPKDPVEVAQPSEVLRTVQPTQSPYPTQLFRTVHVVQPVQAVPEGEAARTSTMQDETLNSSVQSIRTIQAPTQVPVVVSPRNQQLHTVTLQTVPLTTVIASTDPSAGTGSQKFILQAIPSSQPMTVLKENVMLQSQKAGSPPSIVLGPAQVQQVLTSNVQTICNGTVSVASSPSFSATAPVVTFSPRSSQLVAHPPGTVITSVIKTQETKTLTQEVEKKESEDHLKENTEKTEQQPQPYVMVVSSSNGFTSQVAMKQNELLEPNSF
Method in brief: as §1

EHF = target: T5, EHF (Homo sapiens, UniProt Q9NZC4 1-300); settings: protein: recombinant; tags: N-terminal GST; dsDNA, one strand shown
T5 sequence: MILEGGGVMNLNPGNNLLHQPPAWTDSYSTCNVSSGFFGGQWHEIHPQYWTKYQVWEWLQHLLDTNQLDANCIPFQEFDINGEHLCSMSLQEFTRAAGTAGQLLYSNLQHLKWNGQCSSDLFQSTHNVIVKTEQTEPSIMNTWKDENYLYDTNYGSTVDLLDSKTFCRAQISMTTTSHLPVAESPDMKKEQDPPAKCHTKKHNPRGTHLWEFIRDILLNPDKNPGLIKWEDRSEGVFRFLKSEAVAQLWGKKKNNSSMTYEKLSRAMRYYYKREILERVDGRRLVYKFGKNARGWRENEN
Method in brief: as §1

SPI1 = SPI1 (Homo sapiens, UniProt P17947 1-270); settings: protein: recombinant; tags: N-terminal GST; dsDNA, one strand shown
Method in brief: as §1

SPIB = SPIB (Homo sapiens, UniProt Q01892 1-262); settings: protein: recombinant; tags: N-terminal GST; dsDNA, one strand shown
SPIB, sequence (Q01892 whole entry): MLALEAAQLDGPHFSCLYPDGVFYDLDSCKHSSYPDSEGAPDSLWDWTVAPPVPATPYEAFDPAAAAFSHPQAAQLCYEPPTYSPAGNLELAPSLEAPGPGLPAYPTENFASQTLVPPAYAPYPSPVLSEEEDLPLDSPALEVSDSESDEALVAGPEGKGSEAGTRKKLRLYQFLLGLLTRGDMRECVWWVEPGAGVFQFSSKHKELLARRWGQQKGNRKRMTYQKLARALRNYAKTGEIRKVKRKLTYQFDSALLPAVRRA
Method in brief: as §1

ELK3 = target: T6, ELK3 (Homo sapiens, UniProt P41970 1-407); settings: protein: recombinant; tags: N-terminal GST; dsDNA, one strand shown
T6 sequence: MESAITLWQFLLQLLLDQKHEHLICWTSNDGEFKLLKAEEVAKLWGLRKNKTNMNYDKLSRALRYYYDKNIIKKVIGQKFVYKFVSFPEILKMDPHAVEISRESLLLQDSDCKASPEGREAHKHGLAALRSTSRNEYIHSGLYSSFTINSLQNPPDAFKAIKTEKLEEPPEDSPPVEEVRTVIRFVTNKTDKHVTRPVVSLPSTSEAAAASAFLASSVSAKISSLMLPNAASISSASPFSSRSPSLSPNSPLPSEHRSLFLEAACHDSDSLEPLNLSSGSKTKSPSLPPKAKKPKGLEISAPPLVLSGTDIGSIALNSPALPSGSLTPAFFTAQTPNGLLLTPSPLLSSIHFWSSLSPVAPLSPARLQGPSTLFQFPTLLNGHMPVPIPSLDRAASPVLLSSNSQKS
Method in brief: as §1

FEV = target: T7, FEV (Homo sapiens, UniProt Q99581 1-238); settings: protein: recombinant; tags: N-terminal GST; dsDNA, one strand shown
T7 sequence: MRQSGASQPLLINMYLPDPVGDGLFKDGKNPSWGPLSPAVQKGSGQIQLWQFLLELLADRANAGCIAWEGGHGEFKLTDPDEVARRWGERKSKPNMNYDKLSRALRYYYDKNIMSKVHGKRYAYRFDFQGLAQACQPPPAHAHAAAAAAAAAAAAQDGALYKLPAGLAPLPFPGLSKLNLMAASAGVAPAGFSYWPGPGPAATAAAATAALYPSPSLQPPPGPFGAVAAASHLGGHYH
Method in brief: as §1

ETV5 = ETV5 (Homo sapiens, UniProt P41161 1-510); settings: protein: recombinant; tags: N-terminal GST; dsDNA, one strand shown
ETV5, sequence (P41161 whole entry): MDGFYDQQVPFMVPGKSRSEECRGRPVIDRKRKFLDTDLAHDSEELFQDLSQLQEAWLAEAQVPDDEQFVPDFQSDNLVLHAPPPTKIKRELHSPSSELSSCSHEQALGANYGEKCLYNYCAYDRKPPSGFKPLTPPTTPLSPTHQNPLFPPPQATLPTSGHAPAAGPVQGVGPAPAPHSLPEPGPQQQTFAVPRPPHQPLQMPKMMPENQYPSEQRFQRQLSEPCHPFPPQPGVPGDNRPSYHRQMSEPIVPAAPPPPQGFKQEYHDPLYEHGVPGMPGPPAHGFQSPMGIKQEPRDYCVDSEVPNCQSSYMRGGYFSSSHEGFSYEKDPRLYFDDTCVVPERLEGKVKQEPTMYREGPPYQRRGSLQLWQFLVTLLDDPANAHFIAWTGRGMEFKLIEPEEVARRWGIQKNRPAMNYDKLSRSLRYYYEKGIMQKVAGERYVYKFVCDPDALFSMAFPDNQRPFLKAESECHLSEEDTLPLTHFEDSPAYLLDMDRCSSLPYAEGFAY
Method in brief: as §1

HSF1 = HSF1 (Homo sapiens, UniProt Q00613 1-529); settings: protein: recombinant; tags: N-terminal GST; chain copies: 3; dsDNA, one strand shown
HSF1, sequence (Q00613 whole entry): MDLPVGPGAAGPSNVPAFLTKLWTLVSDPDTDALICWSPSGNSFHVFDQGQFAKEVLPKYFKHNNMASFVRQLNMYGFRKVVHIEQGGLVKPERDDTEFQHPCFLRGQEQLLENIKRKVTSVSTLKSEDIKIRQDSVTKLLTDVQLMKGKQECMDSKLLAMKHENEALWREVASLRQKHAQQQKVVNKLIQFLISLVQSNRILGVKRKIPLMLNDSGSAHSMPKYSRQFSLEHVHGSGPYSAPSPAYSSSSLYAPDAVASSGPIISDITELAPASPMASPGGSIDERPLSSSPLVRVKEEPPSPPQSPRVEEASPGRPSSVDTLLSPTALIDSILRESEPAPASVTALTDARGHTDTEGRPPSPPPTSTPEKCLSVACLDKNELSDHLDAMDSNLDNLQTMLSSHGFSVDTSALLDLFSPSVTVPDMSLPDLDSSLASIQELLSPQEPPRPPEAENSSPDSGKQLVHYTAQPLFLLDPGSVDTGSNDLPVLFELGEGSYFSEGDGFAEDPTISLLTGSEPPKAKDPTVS
Method in brief: as §1

SPIC = target: T8, SPIC (Homo sapiens, UniProt Q8N5J4 1-248); settings: protein: recombinant; tags: N-terminal GST; dsDNA, one strand shown
T8 sequence: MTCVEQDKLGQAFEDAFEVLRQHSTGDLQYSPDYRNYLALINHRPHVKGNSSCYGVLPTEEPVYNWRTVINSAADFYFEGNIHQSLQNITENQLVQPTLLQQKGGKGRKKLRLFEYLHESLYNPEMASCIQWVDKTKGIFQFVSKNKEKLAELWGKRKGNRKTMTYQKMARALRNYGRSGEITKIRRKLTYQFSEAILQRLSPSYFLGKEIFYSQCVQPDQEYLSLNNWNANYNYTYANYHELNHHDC
Method in brief: as §1

ELF4 = ELF4 (Homo sapiens, UniProt Q99607 1-663); settings: protein: recombinant; tags: N-terminal GST; dsDNA, one strand shown
ELF4, sequence (Q99607 whole entry): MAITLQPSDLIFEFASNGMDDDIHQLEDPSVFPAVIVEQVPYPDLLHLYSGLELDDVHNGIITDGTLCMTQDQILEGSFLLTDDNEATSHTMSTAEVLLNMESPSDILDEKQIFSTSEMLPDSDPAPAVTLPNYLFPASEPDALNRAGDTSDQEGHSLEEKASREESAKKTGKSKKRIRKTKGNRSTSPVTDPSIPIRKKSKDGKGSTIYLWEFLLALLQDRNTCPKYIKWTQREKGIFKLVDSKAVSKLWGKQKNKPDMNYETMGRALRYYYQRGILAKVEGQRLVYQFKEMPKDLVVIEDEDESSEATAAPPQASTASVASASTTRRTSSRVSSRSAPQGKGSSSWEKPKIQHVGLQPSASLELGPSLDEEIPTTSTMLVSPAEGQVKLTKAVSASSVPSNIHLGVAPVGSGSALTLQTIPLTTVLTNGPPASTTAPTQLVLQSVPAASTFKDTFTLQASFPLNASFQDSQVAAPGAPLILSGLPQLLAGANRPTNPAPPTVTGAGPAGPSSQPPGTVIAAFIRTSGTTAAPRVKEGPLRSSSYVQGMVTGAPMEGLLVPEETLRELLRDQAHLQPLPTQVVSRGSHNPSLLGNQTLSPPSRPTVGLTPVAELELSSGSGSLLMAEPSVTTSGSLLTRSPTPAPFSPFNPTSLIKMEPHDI
Method in brief: as §1

ELK4 = target: T9, ELK4 (Homo sapiens, UniProt P28324-2 1-405); settings: protein: recombinant; tags: N-terminal GST; dsDNA, one strand shown
T9 sequence: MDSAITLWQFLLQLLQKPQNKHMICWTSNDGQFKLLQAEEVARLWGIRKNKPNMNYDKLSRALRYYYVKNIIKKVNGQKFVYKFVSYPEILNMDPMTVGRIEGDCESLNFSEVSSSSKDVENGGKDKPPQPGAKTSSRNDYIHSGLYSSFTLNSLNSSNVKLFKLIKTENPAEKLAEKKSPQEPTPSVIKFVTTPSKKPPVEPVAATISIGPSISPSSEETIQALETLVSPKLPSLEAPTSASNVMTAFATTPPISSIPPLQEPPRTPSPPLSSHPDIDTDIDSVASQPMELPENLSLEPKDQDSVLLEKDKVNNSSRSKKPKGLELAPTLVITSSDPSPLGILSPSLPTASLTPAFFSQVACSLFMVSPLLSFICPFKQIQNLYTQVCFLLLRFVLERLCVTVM
Method in brief: as §1

ETV2 = target: T10, ETV2 (Homo sapiens, UniProt O00321 1-342); settings: protein: recombinant; tags: N-terminal GST; dsDNA, one strand shown
T10 sequence: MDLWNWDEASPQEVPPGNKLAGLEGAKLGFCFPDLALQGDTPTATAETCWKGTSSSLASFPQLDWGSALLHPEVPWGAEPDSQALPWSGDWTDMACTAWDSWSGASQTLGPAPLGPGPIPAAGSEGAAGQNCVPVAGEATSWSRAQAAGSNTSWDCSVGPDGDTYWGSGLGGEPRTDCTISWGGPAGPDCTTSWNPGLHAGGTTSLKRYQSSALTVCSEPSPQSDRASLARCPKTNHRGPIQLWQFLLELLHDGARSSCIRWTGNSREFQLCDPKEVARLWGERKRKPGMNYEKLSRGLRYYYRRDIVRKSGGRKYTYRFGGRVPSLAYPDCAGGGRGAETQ
Method in brief: as §1

ELF3 = target: T11, ELF3 (Homo sapiens, UniProt P78545 1-371); settings: protein: recombinant; tags: N-terminal GST; dsDNA, one strand shown
T11 sequence: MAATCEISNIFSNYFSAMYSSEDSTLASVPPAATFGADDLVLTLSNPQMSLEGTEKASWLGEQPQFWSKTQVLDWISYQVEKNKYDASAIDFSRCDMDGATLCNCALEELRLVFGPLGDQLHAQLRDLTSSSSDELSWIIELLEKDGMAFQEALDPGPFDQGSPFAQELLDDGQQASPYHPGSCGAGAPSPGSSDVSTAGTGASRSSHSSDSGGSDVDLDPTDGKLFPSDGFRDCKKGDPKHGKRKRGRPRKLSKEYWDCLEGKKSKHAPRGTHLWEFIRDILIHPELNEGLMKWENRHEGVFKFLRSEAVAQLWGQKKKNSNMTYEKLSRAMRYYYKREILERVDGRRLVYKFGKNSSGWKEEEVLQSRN
Method in brief: as §1

CRX = CRX (Homo sapiens, UniProt O43186 1-299); settings: protein: recombinant; tags: N-terminal GST; dsDNA, one strand shown
CRX, sequence (O43186 whole entry): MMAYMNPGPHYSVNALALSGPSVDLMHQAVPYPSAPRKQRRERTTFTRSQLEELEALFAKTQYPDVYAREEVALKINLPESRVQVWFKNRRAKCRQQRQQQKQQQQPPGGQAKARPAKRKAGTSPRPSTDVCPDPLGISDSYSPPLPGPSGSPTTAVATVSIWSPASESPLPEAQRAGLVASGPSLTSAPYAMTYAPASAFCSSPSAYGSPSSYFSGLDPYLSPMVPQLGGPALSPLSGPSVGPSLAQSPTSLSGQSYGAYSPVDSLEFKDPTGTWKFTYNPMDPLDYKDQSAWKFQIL
Method in brief: as §1

ETV1 = ETV1 (Homo sapiens, UniProt P50549 1-477); settings: protein: recombinant; tags: N-terminal GST; dsDNA, one strand shown
ETV1, sequence (P50549 whole entry): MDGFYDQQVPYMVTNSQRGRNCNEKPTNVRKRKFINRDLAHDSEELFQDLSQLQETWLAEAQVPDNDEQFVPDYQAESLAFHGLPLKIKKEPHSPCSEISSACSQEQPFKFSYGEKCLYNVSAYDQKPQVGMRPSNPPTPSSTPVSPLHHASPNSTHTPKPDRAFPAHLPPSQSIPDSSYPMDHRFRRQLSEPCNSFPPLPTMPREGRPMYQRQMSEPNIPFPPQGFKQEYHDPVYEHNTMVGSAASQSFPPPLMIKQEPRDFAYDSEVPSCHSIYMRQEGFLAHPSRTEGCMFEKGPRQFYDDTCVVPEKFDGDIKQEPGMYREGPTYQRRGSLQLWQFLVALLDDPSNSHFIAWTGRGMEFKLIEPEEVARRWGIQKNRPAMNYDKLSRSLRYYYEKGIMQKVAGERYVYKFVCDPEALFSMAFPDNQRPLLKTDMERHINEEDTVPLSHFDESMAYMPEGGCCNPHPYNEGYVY
Method in brief: as §1

Sequence: CTTGGG
- binding signal (FLI1): 1.24 fold enrichment (6-mer frequency, TF over GST control)
- binding signal (ELK1): 1.38 fold enrichment (6-mer frequency, TF over GST control)
- binding signal (GABPA): 1.36 fold enrichment (6-mer frequency, TF over GST control)
- binding signal (ERG): 1.29 fold enrichment (6-mer frequency, TF over GST control)
- binding signal (ELF1): 1.26 fold enrichment (6-mer frequency, TF over GST control)
- binding signal (EHF): 1.14 fold enrichment (6-mer frequency, TF over GST control)
- binding signal (SPI1): 1.29 fold enrichment (6-mer frequency, TF over GST control)
- binding signal (SPIB): 1.39 fold enrichment (6-mer frequency, TF over GST control)
- binding signal (ELK3): 1.47 fold enrichment (6-mer frequency, TF over GST control)
- binding signal (FEV): 1.23 fold enrichment (6-mer frequency, TF over GST control)
- binding signal (ETV5): 1.26 fold enrichment (6-mer frequency, TF over GST control)
- binding signal (HSF1): 1.12 fold enrichment (6-mer frequency, TF over GST control)
- binding signal (SPIC): 1.31 fold enrichment (6-mer frequency, TF over GST control)
- binding signal (ELF4): 1.21 fold enrichment (6-mer frequency, TF over GST control)
- binding signal (ELK4): 1.32 fold enrichment (6-mer frequency, TF over GST control)
- binding signal (ETV2): 1.15 fold enrichment (6-mer frequency, TF over GST control)
- binding signal (ELF3): 1.23 fold enrichment (6-mer frequency, TF over GST control)
- binding signal (CRX): 1.13 fold enrichment (6-mer frequency, TF over GST control)
- binding signal (ETV1): 1.38 fold enrichment (6-mer frequency, TF over GST control)
